# Data as given in ChEMBL document CHEMBL4888484, “Replenishing the malaria drug discovery pipeline: Screening and hit evaluation of the MMV Hit Generation Library 1 (HGL1) against asexual blood stage Plasmodium falciparum ,using a nano luciferase reporter read-out” (2022).
# The whole screen tested about 150,000 compounds, of which about 540 (0.36%) showed an effect of 50% or more. The sample holds strong results, similar compounds and a random draw of the others, so the mix is not that of the screen.
# System: Plasmodium falciparum
# Test: Primary screen in NF54 nanoGlo assay, in single point, at 2uM, 72h; a lower Z score goes with more inhibition
# Type: functional, Erythrocyte
# Conditions: timepoint 72 hour
SMILES,% Inhibition [%],Z score
CC(=O)N[C@H]1CCN(S(=O)(=O)c2sccc2Cl)C1,0,-0.08
CCc1cccc2c(C3=CCN(c4ccc5nnc(C(F)(F)F)n5n4)CC3)c[nH]c12,11,-2.04
CC(C)c1nccn1CCC(=O)N1CC[C@H](N)C1,6,-0.94
COc1ccc(-c2cnc3n2CCCC3)cc1,-23,2.75
Cc1nn(-c2ccc(Cl)cc2)cc1-c1noc(C(=O)NC2CCC(C)CC2)n1 (stereo not drawn),-10,1.19
O=C(CCn1nc2ccccn2c1=O)Nc1cnccc1Nc1ccc(F)cc1,-25,4.76
CN(C(=O)CC1(C(=O)O)CCC1)[C@H]1CCOc2ccc(Br)cc21,1,-0.26
CN(c1cnn(C)c1)S(=O)(=O)c1ccccc1,-12,1.93
CCN1CCN(C2CCN(Cc3c[nH]c4ccccc34)CC2)CC1,5,-0.83
Cc1c(C2=NO[C@H]3C(=O)N(c4ccc5ccccc5c4)C(=O)[C@@H]23)cnn1C,50,-5.99
CC(C)CCn1nnnc1[C@]1(N(C)C)CCCN(C(=O)c2cccn2C)C1,92,1.07
NC(=O)Cc1ccc(Cl)cc1Cl,-10,1.37
OCCOc1cncc(N2CCOC3(CCCCCC3)C2)n1,8,-0.67
Cc1ccsc1-c1noc([C@@H]2COCCN2C)n1,87,-14.98
CCOC(=O)c1nccc(C#N)c1Cl,40,-5.19
CCO[C@H]1CN(C)C[C@@H]1Nc1cc(C)nc(Nc2cccc(O)c2)n1,-6,1.08
COc1ccc([C@@H](CC(=O)N2CCCC2)c2cn(Cc3ccccc3)c3ccccc23)cc1,-8,0.98
Oc1cc(CC[C@H]2CCCCN2)cc(-c2cnc3ccccc3n2)c1,59,-7.37
COc1ccc(-c2cc(OC(F)(F)F)ccc2O)nn1,-8,1.53
CCN1CCN(Cc2cc3cc4c(cc3nc2-c2ccc(Cl)cc2)OCO4)CC1,-10,1.95
O=C(NC1CC1)c1ccccc1C(=O)c1ccc(F)cc1,-8,1.02
COc1ccc(F)cc1S(=O)(=O)N1CC2(C[C@H](CC(=O)NCC3CC3)CO2)C1,-2,0.34
CCOc1ccc(NC(=O)Cc2c(O)nc3ccccc3c2O)cc1,-9,1.39
CN(C)Cc1ccc(NC(=O)c2cc(F)cc3c(=O)c4cc(F)ccc4[nH]c23)cc1,77,-11.59
